Source: PubChem BioAssay (National Center for Advancing Translational Sciences (NCATS))
CtBP-E1A blk – CtBP/E1A binding inhibition; AlphaScreen GST-E1A/His-CtBP binding, 1536-well; stronger effect = lower value; activity change, % (test concentration not listed); 340,000 compounds, 0.49% hits; in the data active = activity change below about -65%; inconclusive = mostly about -30% to -63%; note: % is set by controls: 0 for no effect and ±100 for the full control effect
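In 5 uL wells, 23 nL compound meets equimolar GST-E1A and His-CtBP (5X stock 125 nM each) for 2 h, 37 °C. Beads (5X, 50 ug/mL) then 1 h, 37 °C, dark.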
Six1-Eya2 blk – blocks human Six1 binding to Eya2; Q15475+O00167; AlphaScreen GST-Six1/His-Eya2 binding, biochemical; stronger effect = lower value; activity change, % (concentration not given with the values); 360,000 compounds, 0.56% hits; in the data active = activity change below about -65%; inconclusive = mostly about -30% to -63%; note: % is set by controls: 0 for no effect and ±100 for the full control effect
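Compounds are tested against tagged Six1 and Eya2 proteins bridged by glutathione donor and nickel acceptor beads; after a one-hour incubation at 37 °C without light, AlphaScreen emission is recorded.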
TDP1 inh – inhibitors of human tyrosyl-DNA phosphodiesterase TDP1; Potency, µM (titrated, usually from 130 µM), inactives show at the top dose activity change, negative = inhibition, actives largely listed as inhibitors; AID 485290; recombinant TDP1, AlphaScreen DNA substrate cleavage; 350,000 compounds, 0.28% hits; note: potency is the fitted concentration of half-maximal effect; % is set by controls: 0 for no effect and ±100 for the full control effect; nearly all actives have a fitted effect of over 40% in size
Target sequence (Q9NUW8 whole entry, looked up): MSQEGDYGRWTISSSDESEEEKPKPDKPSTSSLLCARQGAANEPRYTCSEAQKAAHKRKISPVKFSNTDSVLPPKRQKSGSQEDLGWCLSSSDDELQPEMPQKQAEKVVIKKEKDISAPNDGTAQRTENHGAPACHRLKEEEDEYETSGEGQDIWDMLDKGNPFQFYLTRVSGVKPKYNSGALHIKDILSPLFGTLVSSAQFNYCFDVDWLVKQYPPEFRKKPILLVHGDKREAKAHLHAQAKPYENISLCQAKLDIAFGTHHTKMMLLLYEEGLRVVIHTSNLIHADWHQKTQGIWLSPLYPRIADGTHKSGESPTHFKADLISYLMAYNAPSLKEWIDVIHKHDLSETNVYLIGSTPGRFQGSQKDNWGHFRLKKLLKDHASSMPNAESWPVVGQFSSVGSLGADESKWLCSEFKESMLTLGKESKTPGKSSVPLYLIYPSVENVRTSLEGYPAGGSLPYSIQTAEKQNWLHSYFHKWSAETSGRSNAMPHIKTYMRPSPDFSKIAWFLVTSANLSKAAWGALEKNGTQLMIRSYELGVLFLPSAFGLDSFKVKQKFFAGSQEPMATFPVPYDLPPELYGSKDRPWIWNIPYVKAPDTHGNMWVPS
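Steps: enzyme plus compound, 15 min RT; add biotin/phosphotyrosine-FITC oligonucleotide (15 nM final), react 5 min; add donor/acceptor beads (10 ug/ml final), 10 min; read AlphaScreen. Tdp1 at 1 nM final.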
JMJD2A Tudor – blocks the human JMJD2A Tudor domain; AID 504339; AlphaScreen JMJD2A-Tudor / H3K4me3 peptide binding; Potency, µM (top dose mostly 114 µM), for inactives: at the top dose activity change, negative = inhibition, hits mostly inhibitors; 390,000 compounds, 4.4% hits; note: potency is the fitted concentration of half-maximal effect; % is set by controls: 0 for no effect and ±100 for the full control effect; nearly all actives have a fitted effect of over 50% in size
HP1b binding inh – blocks HP1-beta chromodomain binding to methylated histone tails; Potency, µM (titrated, usually from 114 µM), without a hit: at the highest dose activity change, negative = inhibition, hits mostly inhibitors; 390,000 compounds, 0.56% hits; AlphaScreen HP1-beta / biotin-H3K9me3 peptide binding; AID 540317; P83916; note: potency is the fitted concentration of half-maximal effect; nearly all actives have a fitted effect of over 70% in size
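AlphaScreen: HP1-beta (50 nM) preformed 30 min with biotin-H3(1-18)K9me3 peptide (50 nM) in PBS pH 7.4, 0.01% Tween-20. Compound added for 30 min at RT, then streptavidin donor/nickel chelate acceptor beads (10 ug/mL) for 30 min.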
BAZ2B inh – blocks human BAZ2B; Q9UIF8; AlphaScreen BAZ2B-H3K14Ac peptide displacement; Potency, µM (highest dose often 114 µM), for inactives: top-dose activity change, negative = inhibition, most hits filed as inhibitors; 360,000 compounds, 4.4% hits; AID 504333; note: potency is the fitted concentration of half-maximal effect; % is set by controls: 0 for no effect and ±100 for the full control effect; nearly all actives have a fitted effect of over 60% in size
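Compounds, titrated to a top concentration of 110 uM, were incubated 30 min at room temperature with preformed BAZ2B/acetyl-K14 H3 peptide complex (50 nM each). Proximity signal was measured by AlphaScreen after 20 min with beads.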
An asterisk follows results filed as active; [ ] = remark or other dose. The list is not random: actives were taken first. Their share in the collection is about 5.3%. Unless noted, calls come from the whole dose curve; as a rule, active = well fitted inhibition curve with a large enough effect; inconclusive = small, poorly fitted or top-dose-only effect; inactive = no such curve, though single readings can be large or run the other way.

What do the screens show for `CC(C)CNC(=O)COC(=O)c1c2c(nc3ccccc13)CCC2`?
CtBP-E1A blk: -7; Six1-Eya2 blk: 4; TDP1 inh: 0%; JMJD2A Tudor: -30%; HP1b binding inh: 3%; BAZ2B inh: 56µM*

What do the screens show for `S=C(Nc1ccccc1)Nc1nc2ccccc2n1CCOc1ccc(Br)cc1`?
CtBP-E1A blk: 4; Six1-Eya2 blk: -12; TDP1 inh: -1%; JMJD2A Tudor: inconclusive; HP1b binding inh: -1%; BAZ2B inh: 3.2µM*

Results for Cc1cc(N=Nc2ccccc2)c(NCC(O)C(O)C(O)CO)cc1C (stereo unspecified) ?
CtBP-E1A blk: inconclusive; Six1-Eya2 blk: inconclusive; TDP1 inh: 9%; JMJD2A Tudor: 45µM*; HP1b binding inh: inconclusive; BAZ2B inh: 16µM*

How did CCOc1ccc(-c2nc(C#N)c(N3CCN(CC)CC3)o2)cc1 do in these assays?
CtBP-E1A blk: -8; Six1-Eya2 blk: -15; TDP1 inh: 2%; JMJD2A Tudor: inconclusive; HP1b binding inh: -8%; BAZ2B inh: inconclusive

How did CC(=O)Nc1cc(NC(C)=O)cc(C(=O)N2CCCC3CCCCC32)c1 (stereo unspecified) do in these assays?
CtBP-E1A blk: -13; Six1-Eya2 blk: -27; JMJD2A Tudor: 56µM*; HP1b binding inh: inconclusive; BAZ2B inh: 50µM*

Results for COc1ccc(-n2cnc3cc(NCc4cccs4)ccc32)cc1 ?
CtBP-E1A blk: inconclusive; Six1-Eya2 blk: -25; TDP1 inh: 12%; JMJD2A Tudor: -15%[11.4 µM]; HP1b binding inh: 40µM*; BAZ2B inh: 18µM*

What do the screens show for `CC1(C)CN=C(c2ccccc2)NC1`?
CtBP-E1A blk: 7; Six1-Eya2 blk: 10; JMJD2A Tudor: -10%; HP1b binding inh: 13%[57 µM]

How did Cc1cc(N)n(-c2ccc(C)c(C)c2)n1 do in these assays?
CtBP-E1A blk: -3; Six1-Eya2 blk: -2; TDP1 inh: 8%; JMJD2A Tudor: -21%; HP1b binding inh: 18%; BAZ2B inh: -29%

What do the screens show for `Cc1ccc(NC(=O)CCc2nc3sc4c(c3c(=O)[nH]2)CCCC4)c(Br)c1`?
CtBP-E1A blk: 6; Six1-Eya2 blk: -2; JMJD2A Tudor: inconclusive; HP1b binding inh: 2%; BAZ2B inh: 50µM*

How did CCn1nc(-c2ccc(C)cc2)nc2c(=O)n(C)c(=O)nc1-2 do in these assays?
TDP1 inh: 0%; JMJD2A Tudor: -6%[57.1 µM]; HP1b binding inh: 25%[57 µM]

Results for Cc1oc(-c2cccc(Cl)c2)nc1Cn1c(SCc2ccccc2F)nc2ccncc21 ?
TDP1 inh: -3%; JMJD2A Tudor: -32%; HP1b binding inh: 9%; BAZ2B inh: -18%

What do the screens show for `Cc1[nH]n(-c2ccccc2)c(=O)c1N=Nc1cccc(C(=O)O)c1`?
CtBP-E1A blk: -6; Six1-Eya2 blk: -4; JMJD2A Tudor: inconclusive; HP1b binding inh: -8%; BAZ2B inh: -34%

Results for Cc1nnc(NN)n(N)c1=O ?
CtBP-E1A blk: -8; Six1-Eya2 blk: -9; TDP1 inh: 0%; JMJD2A Tudor: 32µM*; HP1b binding inh: 22µM*; BAZ2B inh: 11%

How did CC(C)Cc1nc2sc3c(c2c(=O)n1N)CC(C(C)C)OC3 (stereo unspecified) do in these assays?
CtBP-E1A blk: 14; Six1-Eya2 blk: 7; TDP1 inh: -1%; JMJD2A Tudor: -2%[11.4 µM]; HP1b binding inh: 16%; BAZ2B inh: 2%

What do the screens show for `Cc1cccc(N2CCN(C(c3ccc(F)cc3)c3nnc(-c4ccccc4)o3)CC2)c1C` (stereo unspecified)?
TDP1 inh: 2%; JMJD2A Tudor: inconclusive; HP1b binding inh: 4%; BAZ2B inh: 50µM*

How did CCOc1cc(C2C(C(=O)OC)=C(C)NC3=C2C(=O)c2ccccc23)ccc1OC (stereo unspecified) do in these assays?
TDP1 inh: 16%; JMJD2A Tudor: -32%; HP1b binding inh: inconclusive; BAZ2B inh: -35%

How did CCCCOc1ccc(-c2nonc2NC(=O)c2ccco2)cc1 do in these assays?
TDP1 inh: -2%; JMJD2A Tudor: -4%; HP1b binding inh: 23%; BAZ2B inh: 9%

How did Clc1cccc(OCCn2cncn2)c1Cl do in these assays?
CtBP-E1A blk: 2; Six1-Eya2 blk: -1; TDP1 inh: -7%; JMJD2A Tudor: -3%[11.4 µM]; HP1b binding inh: -35%; BAZ2B inh: 56µM*

How did Cc1cc2c(s1)c1cnn(Cc3cccc(Cl)c3F)c(=O)c1n2C do in these assays?
JMJD2A Tudor: -7%

Results for Cc1ccc(-n2c(=O)c3c(c4cc(C)ccc4n3C)n(CC(=O)NCc3ccccc3)c2=O)cc1 ?
TDP1 inh: 4%; JMJD2A Tudor: -15%; HP1b binding inh: 13%; BAZ2B inh: 0%

How did CCc1ccc(Cn2c(CNS(=O)(=O)c3ccc([N+](=O)[O-])cc3)nc3cccnc32)cc1 do in these assays?
TDP1 inh: 8%; JMJD2A Tudor: -8%; HP1b binding inh: 33%[57 µM]; BAZ2B inh: -1%

Results for COc1ccc(CCNCC(O)COc2cccc(Br)c2)cc1OC (stereo unspecified) ?
CtBP-E1A blk: -6; Six1-Eya2 blk: -13; TDP1 inh: -7%; JMJD2A Tudor: 1µM*; HP1b binding inh: inconclusive; BAZ2B inh: 50µM*

Results for O=C(O)c1ccc(-c2ccc3cc(C45CC6CC(CC(C6)C4)C5)c(O)cc3c2)cc1 ?
TDP1 inh: 4%

What do the screens show for `Cc1ccc(-c2csc(NS(=O)(=O)c3cccc(F)c3)n2)o1`?
CtBP-E1A blk: -4; Six1-Eya2 blk: -25; TDP1 inh: -1%; JMJD2A Tudor: 56µM*; HP1b binding inh: -32%

What do the screens show for `O=C(O)c1ccccc1SC1CC(=O)N(c2cccc3ccccc23)C1=O` (stereo unspecified)?
CtBP-E1A blk: -11; Six1-Eya2 blk: -1; TDP1 inh: 3%; JMJD2A Tudor: 22µM*; HP1b binding inh: inconclusive; BAZ2B inh: inconclusive

How did C#CCOCCOCCOCCNc1nc(N2CCN(C(=O)[C@H](CCC(=O)O)n3cc(C(N)Cc4ccc(O)cc4)nn3)CC2)nc(N2CCN(C(=O)[C@H](CCCCN)n3cc(C(N)[C@H](C)CC)nn3)CC2)n1 (stereo partly specified) do in these assays?
TDP1 inh: 1%; BAZ2B inh: 79µM*

Results for COCCNC(=O)/C(C#N)=C/c1c(N2CCN(c3ccc(OC)cc3)CC2)nc2c(C)cccn2c1=O ?
CtBP-E1A blk: -14; Six1-Eya2 blk: -29; JMJD2A Tudor: 50µM*; HP1b binding inh: -13%; BAZ2B inh: 40µM*
